Source: the supplement of paper PMC6411743
± gives the standard deviation of the averaged measurements. About 5,400 targets were measured; listed, in parts, are those with the largest changes and a random draw of the rest.

Compound: Nc1nc2c(ncn2[C@@H]2O[C@H](COP(=O)(O)OP(=O)(O)OP(=O)(O)O)[C@@H](O)[C@H]2O)c(=O)[nH]1 [guanosine triphosphate]
Assay: NP40-soluble protein abundance relative to vehicle (solubility fold change) (ratio); higher = more soluble protein in presence of GTP
Procedure: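 Solubility proteome profiling in Jurkat crude lysate. Lysate was treated with Mg-GTP (0.1-10 mM) for 10 min at room temperature and 3 min at 37 °C, then solubilised with 0.8% NP40 and benzonase, followed by ultracentrifugation. Proteins were quantified by TMT10 LC-MS/MS; the value is the NP40-soluble abundance relative to the NP40-processed vehicle, from 3 independent experiments.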

Chain of UniProt Q9NS23 (Q9NS23 whole entry): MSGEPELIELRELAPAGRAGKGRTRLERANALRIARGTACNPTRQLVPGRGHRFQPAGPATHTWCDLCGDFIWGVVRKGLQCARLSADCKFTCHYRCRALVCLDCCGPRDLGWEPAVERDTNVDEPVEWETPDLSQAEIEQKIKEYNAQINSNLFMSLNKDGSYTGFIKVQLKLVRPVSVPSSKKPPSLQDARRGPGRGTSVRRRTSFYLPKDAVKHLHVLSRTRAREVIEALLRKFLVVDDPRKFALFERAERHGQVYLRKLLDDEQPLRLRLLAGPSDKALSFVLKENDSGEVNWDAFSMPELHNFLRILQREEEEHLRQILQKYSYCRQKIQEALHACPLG
Chain of UniProt Q9BVI0 (Q9BVI0 whole entry, one chain of several): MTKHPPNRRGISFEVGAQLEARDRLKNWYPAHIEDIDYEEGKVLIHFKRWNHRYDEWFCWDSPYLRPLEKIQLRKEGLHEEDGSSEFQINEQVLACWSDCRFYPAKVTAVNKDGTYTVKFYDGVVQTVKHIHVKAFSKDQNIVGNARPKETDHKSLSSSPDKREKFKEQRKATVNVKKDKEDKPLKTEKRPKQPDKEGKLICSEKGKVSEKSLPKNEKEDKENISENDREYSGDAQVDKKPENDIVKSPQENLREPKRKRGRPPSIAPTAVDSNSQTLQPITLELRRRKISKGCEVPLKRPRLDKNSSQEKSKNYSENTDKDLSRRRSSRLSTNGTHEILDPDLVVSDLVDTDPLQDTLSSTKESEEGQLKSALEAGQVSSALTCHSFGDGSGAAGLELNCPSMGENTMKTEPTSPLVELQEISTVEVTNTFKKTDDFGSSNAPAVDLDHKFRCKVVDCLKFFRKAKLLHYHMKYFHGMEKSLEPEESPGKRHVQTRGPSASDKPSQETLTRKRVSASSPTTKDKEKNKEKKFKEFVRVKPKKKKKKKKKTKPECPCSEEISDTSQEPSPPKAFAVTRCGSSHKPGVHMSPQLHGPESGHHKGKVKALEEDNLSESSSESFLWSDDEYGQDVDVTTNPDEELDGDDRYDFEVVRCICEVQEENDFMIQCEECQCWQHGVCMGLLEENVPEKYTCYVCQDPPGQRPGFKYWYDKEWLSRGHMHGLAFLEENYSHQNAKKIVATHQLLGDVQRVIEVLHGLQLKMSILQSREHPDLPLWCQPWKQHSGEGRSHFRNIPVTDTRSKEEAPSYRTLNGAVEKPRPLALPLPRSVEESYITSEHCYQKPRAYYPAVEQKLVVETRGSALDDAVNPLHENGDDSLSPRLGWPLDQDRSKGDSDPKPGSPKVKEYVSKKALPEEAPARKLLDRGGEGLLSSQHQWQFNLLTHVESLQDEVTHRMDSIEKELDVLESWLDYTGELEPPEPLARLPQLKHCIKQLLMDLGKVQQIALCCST
Chain of UniProt Q96FJ2 (Q96FJ2 whole entry): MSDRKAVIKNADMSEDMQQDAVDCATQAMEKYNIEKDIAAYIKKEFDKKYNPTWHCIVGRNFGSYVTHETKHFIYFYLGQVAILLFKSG
Chain of UniProt Q9BW71 (Q9BW71 whole entry): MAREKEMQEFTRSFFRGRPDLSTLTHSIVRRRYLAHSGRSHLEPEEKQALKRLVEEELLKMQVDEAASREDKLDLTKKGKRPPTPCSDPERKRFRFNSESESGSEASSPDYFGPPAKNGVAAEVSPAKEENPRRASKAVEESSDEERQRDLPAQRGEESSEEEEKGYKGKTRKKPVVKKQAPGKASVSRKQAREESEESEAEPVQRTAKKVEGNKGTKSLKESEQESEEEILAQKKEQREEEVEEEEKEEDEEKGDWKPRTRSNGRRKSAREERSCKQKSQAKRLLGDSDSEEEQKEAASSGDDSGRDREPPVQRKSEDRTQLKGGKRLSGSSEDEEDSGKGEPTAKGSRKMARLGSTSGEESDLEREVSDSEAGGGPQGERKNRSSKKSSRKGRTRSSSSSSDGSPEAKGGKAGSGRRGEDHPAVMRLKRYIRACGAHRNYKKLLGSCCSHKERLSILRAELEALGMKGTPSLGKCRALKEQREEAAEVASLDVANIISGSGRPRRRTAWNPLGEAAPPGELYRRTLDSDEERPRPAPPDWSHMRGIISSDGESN
Chain of UniProt Q9ULV4 (Q9ULV4 whole entry): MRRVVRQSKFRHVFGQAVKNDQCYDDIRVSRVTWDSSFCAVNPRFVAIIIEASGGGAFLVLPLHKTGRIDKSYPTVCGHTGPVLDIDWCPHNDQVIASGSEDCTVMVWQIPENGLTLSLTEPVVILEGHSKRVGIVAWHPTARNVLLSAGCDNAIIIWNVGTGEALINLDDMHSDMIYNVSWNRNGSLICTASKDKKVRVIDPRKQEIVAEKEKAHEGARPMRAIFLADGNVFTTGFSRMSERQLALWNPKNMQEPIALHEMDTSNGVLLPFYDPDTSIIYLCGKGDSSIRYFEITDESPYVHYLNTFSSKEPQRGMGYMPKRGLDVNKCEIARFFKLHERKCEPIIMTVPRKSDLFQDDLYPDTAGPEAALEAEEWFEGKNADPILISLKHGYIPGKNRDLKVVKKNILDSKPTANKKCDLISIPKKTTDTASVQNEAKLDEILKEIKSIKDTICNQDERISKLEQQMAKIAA

Target	NP40-soluble protein abundance (concentration: 0.1mM)	NP40-soluble protein abundance (concentration: 0.5mM)	NP40-soluble protein abundance (concentration: 1mM)	NP40-soluble protein abundance (concentration: 2mM)	NP40-soluble protein abundance (concentration: 4mM)	NP40-soluble protein abundance (concentration: 6mM)	NP40-soluble protein abundance (concentration: 8mM)	NP40-soluble protein abundance (concentration: 10mM)
UniProt Q9ULV4|Q9ULV4-2|Q9ULV4-3	0.986 ± 0.021	1.11 ± 0.089	1.16 ± 0.088	1.26 ± 0.17	1.42 ± 0.22	1.53 ± 0.3	1.67 ± 0.33	1.74 ± 0.36
HIRIP3 (UniProt Q9BW71)	0.932 ± 0.071	0.925 ± 0.089	1.01 ± 0.1	0.983 ± 0.15	1.04 ± 0.14	1.07 ± 0.14	1.13 ± 0.06	1.14 ± 0.094
UniProt Q9BVI0|A0A0A0MT13|Q5JWZ0|Q5JXL1	1.11 ± 0.068	1.07 ± 0.12	1.19 ± 0.078	1.27 ± 0.057	1.52 ± 0.056	1.553 ± 0.012	1.77 ± 0.08	1.71 ± 0.071
UniProt Q9NS23|Q9NS23-2|Q9NS23-3|Q9NS23-4|Q9NS23-5	0.978 ± 0.032	1.03 ± 0.098	1.04 ± 0.051	1.04 ± 0.058	1.05 ± 0.09	1.01 ± 0.022	0.971 ± 0.056	0.968 ± 0.11
UniProt Q96FJ2	0.875 ± 0.063	0.83 ± 0.033	1.07 ± 0.12	1.06 ± 0.081	1.18 ± 0.1	1.03 ± 0.11	1.05 ± 0.087	1.18 ± 0.17
